Results published in PubChem BioAssay (NCI).
This is part of a sample that, as a whole, favours compounds with a hit. Of some 83,000 tested, about 20% had one in any assay.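 Compound tested at a single concentration for 48 hours in 96-well plates; a percent growth value below 10 was scored as active.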 The source made the active and inactive calls.

Experiments:
Assay in all cases: NCI-60 one-dose screen, 48 h (100 = growth as untreated, 0 = no growth, -100 = all killed)
Settings in all cases: 10 µM unless noted
[1] = tested on: SR leukemia
[2] = tested on: RPMI-8226 leukemia
[3] = tested on: OVCAR-8 ovarian
[4] = tested on: OVCAR-4 ovarian
[5] = tested on: SK-OV-3 ovarian
[6] = tested on: IGROV1 ovarian
[7] = tested on: OVCAR-3 ovarian
[8] = tested on: HS 578T breast
[9] = tested on: NCI/ADR-RES ovarian
[10] = tested on: OVCAR-5 ovarian

Measured: growth

COc1cc(C2C3=C(COC3=O)Nc3cc4c(cc32)OCO4)cc2c1OCO2 (stereo not given)
inactive: [2] 21.9% | [3] 14.3% | [4] 51.9% | [5] 12.8% | [6] 23.6% | [8] 14.6%
active: [1] -0.432% | [7] -45.3% | [9] 9.84%

COc1ccc(CNCCCN2C(=O)c3ccc4c5c(ccc(c35)C2=O)C(=O)N(CCCNCCCCNCCCN)C4=O)c(OC)c1OC
active: [1] 6.04% | [3] 4.39% | [4] -48.3% | [6] -4.4% | [7] 3.29%
inactive: [2] 39.7% | [5] 51.7% | [8] 73.1% | [9] 60.7%

COc1ccc(-c2ccc(C)n2-c2ccc(-c3nc4cc(Cl)ccc4s3)cc2)cc1
inactive: [1] 76.9% | [3] 104% | [10] 74.6% | [4] 84.8% | [5] 96.7% | [6] 54.9% | [7] 109% | [8] 103% | [9] 95.8%

CN(C)CCN1C(=O)c2ccc3c4c(ccc(c24)C1=O)C(=O)N(CCN=C=S)C3=O
active: [1] -39.7% | [2] -45% | [3] -88.7% | [4] -94.3% | [5] -97% | [6] -64.3% | [7] -96.5% | [8] -6.37% | [9] -57.3%

COc1ccc(-c2c(-c3cc(OC)c4c(c3)OCO4)noc2N)cc1
active: [1] -7.43% | [3] 9.5% | [5] 4.02% | [7] -47.3%
inactive: [2] 23.8% | [4] 34.4% | [6] 14.6% | [8] 28% | [9] 13.8%

O=C(/C=C/c1ccccc1)c1cccc(O)c1
active: [1] 6.27% | [2] -37.8%
inactive: [3] 86.5% | [4] 106% | [5] 104% | [6] 82% | [8] 110% | [9] 103%

COc1ccc2c(c1)OC1=C(C(=O)OC1)C2c1cc(OC)c2c(c1)OCO2 (stereo not given)
active: [1] -7% | [5] 8.55% | [7] -51.3%
inactive: [2] 28.3% | [3] 20.2% | [4] 39.8% | [6] 21.1% | [8] 14.9% | [9] 13.6%

Cc1ccc(C(=O)NCCCNc2nccc(-n3ccc4cccnc43)n2)cc1
inactive: [1] 92.7% | [3] 100% | [10] 89.8% | [4] 96.3% | [5] 106% | [6] 88.6% | [7] 105% | [8] 101% | [9] 92.3%

COc1cc(NCCCCCN)c2ncccc2c1
inactive: [1] 70.6% | [2] 88.8% | [3] 100% | [4] 86.8% | [5] 109% | [6] 98% | [8] 113% | [9] 109%

Cn1cnc2c(N3CCN(C(=O)OCc4ccc5c(Cl)cc(Cl)c(O)c5n4)CC3)nc(Cl)nc21
inactive: [1] 74.1% | [3] 51.3% | [10] 90.5% | [4] 32.7% | [5] 97.6% | [6] 66% | [7] 66.8% | [8] 75.7% | [9] 35.3%

O=C(NCc1cn(Cc2cccc(Oc3ccccc3)c2)nn1)c1cccnc1Nc1ccc(F)cc1
inactive: [1] 28.3% | [3] 67.2% | [10] 89.3% | [4] 86.1% | [5] 52.2% | [6] 79.4% | [7] 35.9% | [8] 76.7% | [9] 31.7%

CCCOC(=O)n1cccc1
inactive: [1] 114% | [2] 110% | [3] 108% | [4] 91.7% | [5] 101% | [7] 106% | [8] 105% | [9] 102%

O=C(NCCCNc1nccc(-n2ccc3cccnc32)n1)c1c(F)cccc1F
inactive: [1] 99.2% | [3] 107% | [10] 98.9% | [4] 94.9% | [5] 116% | [6] 97.6% | [7] 109% | [8] 103% | [9] 99.4%

Cc1ccc(S(=O)(=O)NCCCNc2cc(-c3cn(C(C)(C)C)nc3-c3cccc(O)c3)ccn2)cc1
inactive: [1] 40.6% | [3] 71.9% | [10] 78.5% | [4] 56% | [5] 85.7% | [6] 61.7% | [7] 74.6% | [8] 60% | [9] 72.4%

Cc1cc(C(C)(C)C)ccc1S
inactive: [1] 93.4% | [2] 104% | [3] 111% | [4] 99.2% | [5] 105% | [6] 109% | [7] 111% | [8] 101% | [9] 112%

COc1ccc2c(c1)C(c1cc(OC)c3c(c1)OCO3)C1=C(COC1=O)N2 (stereo not given)
active: [1] 6.1% | [7] -44% | [9] 2.82%
inactive: [2] 22.1% | [3] 19% | [4] 41.2% | [5] 16.2% | [6] 28.8% | [8] 21%

C1=Cc2ccccc2N(c2nnc(-c3ccccc3)o2)c2ccccc21
inactive: [1] 32.3% | [3] 95.4% | [10] 98.2% | [4] 92.1% | [5] 114% | [6] 92.9% | [7] 107% | [8] 102% | [9] 92.2%
